Among the data in the supplement of paper PMC12024424 are growth reduction values, retold here.

Test [1] has as its system Staphylococcus aureus Sa2 (MRSA, cystic fibrosis isolate). The experiment in a line: growth reduction vs untreated control (viable cell count); higher = stronger antibacterial activity; extreme values may be limits of the assay. Particulars: 0.1 mM; 24 h. As to the method:
(§1)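 Single-dose screen of the MedChem Express Drug Repurposing Library (0.1 mM, 1% DMSO) against planktonic MRSA S. aureus Sa2 (CF isolate) in TSB in 96-well plates, 37 °C aerobic, 24 h. Assays were run in triplicate and repeated twice.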

Test [2] has the same test system. As to the kind of experiment: growth reduction vs untreated control (OD550); higher = stronger antibacterial activity. As to conditions: 0.1 mM; 24 h. On the procedure: as §1

Structures can show the parent of a compound that is named as a salt.

In the case of `CC(=O)Oc1cccc2c1C(=O)c1c(OC(C)=O)cc(C(=O)O)cc1C2=O` [Diacerein], the growth reduction in test [1] stood at 100%.

As to `Cn1cc(-c2ccncc2)c(-c2ccc(OCc3ccc4ccccc4n3)cc2)n1` [Mardepodect], the growth reduction in test [2] is 100%; in test [1], 93%. The matching figures for `CC(OC(=O)c1ccc(Cc2c(O)c3ccccc3oc2=O)cc1)(C(F)(F)F)C(F)(F)F` [Tecarfarin]: 100% and 100%. As to `O=C(Nc1ccc(F)cc1)c1cnc(SCc2cc(OC(F)(F)F)ccc2B(O)O)nc1`, the growth reduction in test [2] and in test [1] was 100% each time. As to `CCOc1nc2cccc(C(=O)OC(C)OC(=O)OC3CCCCC3)c2n1Cc1ccc(-c2ccccc2-c2nn[nH]n2)cc1` (stereo not drawn) [Candesartan Cilexetil], the growth reduction in test [2] and in test [1] was 100% throughout. `O=C(O)Cc1cc(I)c(Oc2ccc(O)c(I)c2)c(I)c1` [Tiratricol]: the growth reduction in test [2] and in test [1] was 100% in each case.

In the case of `O=C(O)c1cc(F)c2nc(N3[C@@H]4CC[C@H]3C[C@@H](OCc3c(-c5ccccc5OC(F)(F)F)noc3C3CC3)C4)sc2c1` [Tropifexor], the growth reduction in test [2] and in test [1] was 100% in each case. As to `NC(=O)C1=C(O)[C@@]2(O)C(=O)C3=C(O)c4c(O)cccc4C[C@H]3C[C@H]2CC1=O` [Incyclinide], the growth reduction in test [2] and in test [1] was 100% each time. As for `CCN(CC)CCN(Cc1ccc(-c2ccc(C(F)(F)F)cc2)cc1)C(=O)Cn1c(SCc2ccc(F)cc2)nc(=O)c2c1CCC2` [Darapladib], the growth reduction in test [2] and in test [1] was 100% in each case.

`CN[C@H]1CC[C@@H](c2ccc(Cl)c(Cl)c2)c2ccccc21` [Sertraline (hydrochloride)]: the growth reduction in test [2] and in test [1] was 100% throughout. `CC(C)C[C@@H](C(=O)N[C@H](C(=O)OC1CCCC1)c1ccccc1)[C@H](O)C(=O)NO` [Tosedostat]: the growth reduction in test [2] and in test [1] was 100% in each case. In the case of `COc1c(-c2ccc3cc(NS(C)(=O)=O)ccc3c2)cc(-n2ccc(=O)[nH]c2=O)cc1C(C)(C)C` [Dasabuvir], the growth reduction is 91.1% in test [2] and 93% in test [1]. The matching figures for `COc1cccc(Nc2ncnn3ccc(CN4CC[C@@H](N)[C@H](O)C4)c23)c1`: 92.5% and 94%.

Turning to `Nc1ccc(S(=O)(=O)Nc2cnc3c(Cl)cccc3n2)cc1` [Chloroquinoxaline sulfonamide], the growth reduction was determined as 91.6% in test [2] and 99% in test [1]. The like results for `CC(C)(C)NC(=O)N[C@H](C(=O)N1C[C@H]2[C@@H]([C@H]1C(=O)NC(CC1CCC1)C(=O)C(N)=O)C2(C)C)C(C)(C)C` (stereo partly drawn) [Boceprevir] were, in that order, 91.4% and 92%. The like results for `Cc1ccc(C#Cc2ccc(S(=O)(=O)N[C@H](Cc3c[nH]c4ccccc34)C(=O)O)s2)cc1` were, in that order, 98.4% and 100%.

For the compound `O=C(O)c1cc(-c2ccc(F)cc2F)ccc1O` [Diflunisal], the figures for the growth reduction in test [2] and in test [1] were 93.6% and 98%, respectively. As for `CC[C@@]1(O)C[C@H](O[C@H]2C[C@H](N(C)C)[C@H](O[C@H]3C[C@H](O)[C@H](O[C@H]4CCC(=O)[C@H](C)O4)[C@H](C)O3)[C@H](C)O2)c2c(cc3c(c2O)C(=O)c2c(O)cccc2C3=O)[C@H]1C(=O)OC` [Aclacinomycin A hydrochloride], the growth reduction in test [2] and in test [1] was 100% throughout.

On to `CCN(CC)CCOc1ccc(C(=C(Cl)c2ccccc2)c2ccccc2)cc1` [Clomiphene (citrate)], for which the growth reduction in test [2] and in test [1] was 100% each time. As for `COc1cc([C@@H]2c3cc4c(cc3[C@@H](O[C@@H]3O[C@@H]5CO[C@@H](c6cccs6)O[C@H]5[C@H](O)[C@H]3O)[C@H]3COC(=O)[C@H]23)OCO4)cc(OC)c1O` [Teniposide], the growth reduction in test [2] and in test [1] was 100% in each case. For `Cc1ccc(C(=O)N(CCCN)[C@@H](c2oc3cc(Cl)ccc3c(=O)c2Cc2ccccc2)C(C)C)cc1`, the growth reduction in test [2] and in test [1] was 100% each time. As to `Cc1ccc(NC(=O)c2ccc(CN3CCN(C)CC3)cc2)cc1Nc1nc(-c2cccnc2)cs1` [Masitinib (mesylate)], the growth reduction in test [2] and in test [1] was 100% in each case. For the compound `CN1CCN(c2ccc(C(=O)Nc3n[nH]c4ccc(Cc5cc(F)cc(F)c5)cc34)c(NC3CCOCC3)c2)CC1` [Entrectinib], the growth reduction in test [2] was found to be 100%; in test [1] it was 96%. For `CN(C(=O)CN(CCO)CC(=O)N(C)C(C)(C)Cc1ccccc1)C(C)(C)Cc1ccccc1` [Oxethazaine], the growth reduction in test [2] and in test [1] was 100% in each case. As to `CCCCOc1nc(N)c2c(n1)N(Cc1cccc(CN3CCCC3)c1)CC(=O)N2` [Vesatolimod], the figures for the growth reduction in test [2] and in test [1] were 100% and 98%, respectively. The like results for `Cn1ncc(Cl)c1-c1cc(C(=O)N[C@H](CN)Cc2cccc(F)c2)sc1Cl` [Afuresertib] were, in that order, 100% and 100%. The matching figures for `COc1cc([C@H]2C(C#N)=C(N)Oc3c2ccc(N)c3N)cc(Br)c1OC` [Crolibulin]: 98.1% and 100%.
